According to PubChem BioAssay (Tox21):
Results filed as inconclusive are left out. The source made the active and inactive calls. Unless noted, calls follow the shape of the dose curve; as a rule, active = well fitted curve in the direction sought with a large enough effect in the repeat runs; inconclusive = weak or mixed curves; inactive = no such curve, though single readings can be large; an effect the other way counts as inactive or inconclusive.

How the values were obtained:
[1] = qHTS assay to identify small molecule agonists of the vitamin D receptor (VDR) signaling pathway - cell viability counter screen (AID 743224); also: series mostly up to about 63 µM; nearly all actives have a fitted effect of over 50% in size
Procedure, shortened: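 VDR-bla cell line, quantitative HTS format; 16 h compound incubation (37C, 5% CO2); ATP-based CellTiter-Glo luminescence measured in the reporter assay wells.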

[2] = qHTS assay to identify small molecule antagonists of the vitamin D receptor (VDR) signaling pathway - cell viability counter screen (AID 743225); also: nearly all actives have a fitted effect of over 50% in size
Procedure, shortened: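 VDR-UAS-bla HEK 293T cells were plated and incubated 4 h at 37C, then dosed with compound plus 3 nM (final) 1-alpha,25-dihydroxyvitamin D3 for 16 h. After the 2 h beta-lactamase read, viability in the same wells was read as CellTiter-Glo luminescence after 30 min at room temperature.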

[3] = qHTS assay to identify small molecule agonists of the NFkB signaling pathway - cell viability counter screen (AID 1159515; calls by dose curve; also: series mostly up to about 61 µM; nearly all actives have a fitted effect of over 55% in size)
Procedure, shortened: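 Viability in NFkB-bla ME-180 cells was measured by CellTiter-Glo luminescence, 30 min room temperature, in wells already treated 5 hr with compounds and read for reporter FRET.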

[4] = qHTS assay to identify small molecule agonists of the endoplasmic reticulum stress response signaling pathway (AID 1159516; active = well fitted activation curve with a large enough effect in the signal ratio in the repeat runs, not every such curve was filed as active; the % refers to the signal ratio)
Procedure, shortened: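 ER stress element reporter (bla) in HeLa. 1,500 cells/well, overnight attachment; 5 hr compound; 2 hr RT substrate; dual-emission fluorescence.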

[5] = qHTS assay to identify small molecule agonists of the endoplasmic reticulum stress response signaling pathway - cell viability counter screen (AID 1159517; calls by dose curve;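 also: HeLa cells carrying an ER stress response element beta-lactamase reporter; series mostly up to about 61 µM; nearly all actives have a fitted effect of over 50% in size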)
Procedure, shortened: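 Counter-screen wells were identical to the reporter wells. Cells were plated at 1,500 per well and dosed for 5 hr, then read for luminescence 30 min after CellTiter-Glo addition.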

[6] = qHTS assay to identify small molecule antagonists of the retinoid-related orphan receptor gamma (ROR-gamma) signaling pathway - cell viability counter screen (AID 1159520); also: nearly all actives have a fitted effect of over 50% in size
Procedure, shortened: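 Tet-on ROR gamma CHO cells were given compounds for 2 hr, then doxycycline hyclate at 1 uM final, and incubated 16 hr at 37 C. Viability was measured as ATP content by CellTiter-Glo luminescence.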

[7] = qHTS assay to identify small molecule agonists of the AP-1 signaling pathway - cell viability counter screen (AID 1159525; calls by dose curve; also: nearly all actives have a fitted effect of over 55% in size)
Procedure, shortened: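 AP-1-bla ME-180 cells in Opti-MEM with 0.5% dialyzed FBS, compound exposure 5 h at 37 C in 15-point titration. Viability read in the same wells as ATP content by CellTiter-Glo luminescence, normalised to tetra-n-octylammonium bromide and DMSO controls.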

[8] = qHTS assay to identify small molecule agonists of the AP-1 signaling pathway (AID 1159526; calls by dose curve)
[9] = molecular target: Retinoic acid receptor RXR-alpha (Homo sapiens) (UniProt P19793); assay: qHTS assay to identify small molecule agonists of the RXR signaling pathway (AID 1159527; calls by dose curve; also: nearly all actives have a fitted effect of over 35% in size)
Retinoic acid receptor RXR-alpha (Homo sapiens), sequence (P19793 whole entry, looked up): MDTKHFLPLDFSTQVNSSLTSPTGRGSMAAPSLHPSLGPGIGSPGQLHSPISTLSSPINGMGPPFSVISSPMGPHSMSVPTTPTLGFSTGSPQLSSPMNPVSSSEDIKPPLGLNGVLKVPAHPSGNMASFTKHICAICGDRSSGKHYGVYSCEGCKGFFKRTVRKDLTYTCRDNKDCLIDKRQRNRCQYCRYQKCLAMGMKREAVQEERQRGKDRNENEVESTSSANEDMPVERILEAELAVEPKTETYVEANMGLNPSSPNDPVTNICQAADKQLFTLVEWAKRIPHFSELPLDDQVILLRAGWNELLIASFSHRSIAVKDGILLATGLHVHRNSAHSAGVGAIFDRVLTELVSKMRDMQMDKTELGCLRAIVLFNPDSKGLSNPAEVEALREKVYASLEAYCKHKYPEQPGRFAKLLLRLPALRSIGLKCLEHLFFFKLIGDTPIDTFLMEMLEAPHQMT
Procedure, shortened: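 GeneBLAzer RXR-alpha-UAS-bla HEK 293T cells in 2% charcoal-stripped FBS medium were exposed to compounds for 16 hr at 37 C in agonist mode. Beta-lactamase reporter read as 460/530 nm FRET ratio after 2 hr substrate loading.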

[10] = qHTS assay to identify small molecule agonists of the RXR signaling pathway - cell viability counter screen (AID 1159529)
Procedure, shortened: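 RXR-alpha-UAS-bla HEK 293T cells in medium with 2% charcoal-stripped FBS were pre-incubated 5 hr, then compound-treated 16 hr at 37 C. Viability was read by CellTiter-Glo luminescence in the same wells as the beta-lactamase assay, with tetraoctyl ammonium bromide as positive control.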

[11] = qHTS assay to identify small molecule antagonists of the retinoid acid receptor (RAR) signaling pathway - cell viability counter screen (AID 1159551); also: nearly all actives have a fitted effect of over 35% in size
Procedure, shortened: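 Following overnight attachment, C3RL4 reporter cells received DMSO-dissolved compounds and then retinol (1 uM final). Six hours later at 37 C, ATP content was measured by CellTiter-Glo luminescence.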

[12] = qHTS assay to identify small molecule antagonists of the retinoic acid receptor (RAR) signaling pathway (AID 1159552; also: nearly all actives have a fitted effect of over 50% in size)
Procedure, shortened: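 Retinol signaling pathway inhibitors screened in C3RL4 RARE-luciferase reporter cells seeded overnight at 37 C, then compounds added with 1 uM (final) retinol as pathway substrate. After 6 hr at 37 C, luciferase luminescence read after 30 min at room temperature.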

[13] = qHTS assay to identify small molecule agonists of the retinoic acid receptor (RAR) signaling pathway (AID 1159553)
Procedure, shortened: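 Cell line C3RL4, RARE luciferase reporter. Treatment: compounds in DMSO, 6 hr, 37 C, 5% CO2, after overnight plating. Detection: luminescence, 30 min RT after reagent.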

Measured: Potency

CCCCO
not listed: [12] | [13]
inactive: all other assays above

CC(C)OC(=O)C(C)N(C(=O)c1ccccc1)c1ccc(F)c(Cl)c1 (stereo not drawn)
not listed: [2] | [9]
inactive: all other assays above

NC(=O)C(c1ccccc1)(c1ccccc1)[C@@H]1CCN(CCc2ccc3c(c2)CCO3)C1
not listed: [1] | [9] | [12]
inactive: all other assays above

CC/C=C\CCOC(=O)CC
not listed: [12] | [13]
inactive: all other assays above
